Among the data in ChEMBL document CHEMBL4513141, “CO-ADD screening of NIH (USA) - Clinical Collection” (2021) are Inhibition values, retold here.

Assay [1] concerns Klebsiella pneumoniae. The following applies: Concentration 20 uM; ASSAY_TEST Inhibition of Bacterial Growth; detection method Absorption (OD600); MEDIA CAMHB; plate type 384well; NBS; CORNING #3640; time 18 hr.
In assay [2] the test system is Candida albicans. The following applies: 20 µM.
Assay [3] relates to Cryptococcus neoformans. The following applies: Concentration 20 uM; ASSAY_TEST Inhibition of Fungal Growth; detection method Resazurin; Absorption (OD600-OD570); plate type 384well; NBS; CORNING #3640. On the technique in general: The colour change of resazurin is a common sign of viable cells or microbes.

Potency and affinity values are given separately.

The Inhibition is the drop in the measured response relative to a control, in per cent. Regarding `COc1ccc(C2CNC(=O)C2)cc1OC1CCCC1` (stereo not drawn) [ROLIPRAM], the results for the Inhibition in assay [1], in assay [2] and in assay [3] were 19.56%, 4.38% and -5.22%, respectively.
The like results for `CN1CCCC(n2nc(Cc3ccc(Cl)cc3)c3ccccc3c2=O)CC1.Cl` (stereo not drawn) [AZELASTINE HYDROCHLORIDE] were, in that order, -1%, 4.45% and 4.19%.
With `CN(CCO)CC(O)Cn1cnc2c1c(=O)n(C)c(=O)n2C.O=C(O)c1cccnc1` (stereo not drawn) [XANTHINOL NIACINATE], the values for the Inhibition in assay [1], in assay [2] and in assay [3] were 12.07%, 0.26% and -2.36%, respectively.
The like results for `CC(=O)NCCCCCCNC(C)=O` [HEXAMETHYLENEBISACETAMIDE] were, in that order, 1.97%, 0.48% and -6.53%.
Consider `CN(C)CCN(Cc1ccccc1)c1ccccn1.Cl` [TRIPELENNAMINE HYDROCHLORIDE], for which the Inhibition in assay [1] came out at 2.28%; in assay [2], 5.56%; in assay [3], 2.92%.
With `CC12CCC(=O)C=C1CCC1C2CCC2(C)C1CCC2(O)C(=O)CO` (stereo not drawn), the Inhibition in assay [1] is 8.14%; in assay [2] it was 3.12%; in assay [3] it was -0.13%.
The like results for `Nc1nc(Cl)nc2c1ncn2[C@H]1C[C@H](O)[C@@H](CO)O1` [CLADRIBINE] were, in that order, 16.3%, 1.93% and -8.92%.
As to `CCOC(=O)C1(CCCCCCOc2ccc(Cl)cc2)CO1` (stereo not drawn) [rac-ETOMOXIR], the Inhibition in assay [1] was 8.69%; in assay [2], 1.76%; in assay [3] it was -1.88%.
Consider `COC(=O)C1=C(C)NC(C)=C(C(=O)OC(C)C)C1c1cccc2nonc12` (stereo not drawn) [ISRADIPINE], for which the Inhibition in assay [1] was 7.21%; in assay [2] it was 4.43%; in assay [3] it was -5.25%.
The like results for `CO[C@H]1O[C@@H]2O[C@@]3(C)CC[C@H]4[C@H](C)CC[C@@H]([C@H]1C)[C@@]24OO3` were, in that order, 9.17%, 19.1% and 6.04%.
The like results for `Clc1ccc2c(c1)C(N1CCNCC1)=Nc1ccccc1O2` [AMOXAPINE] were, in that order, 12.52%, 4.28% and -1.42%.
For `Cc1cccc(Nc2ccccc2C(=O)O)c1C` [MEFENAMIC ACID], the Inhibition in assay [1] amounted to 12.13%; in assay [2] it was 7.85%; in assay [3], 2.83%.
Take `NS(=O)(=O)c1cc2c(cc1C(F)(F)F)NC(Cc1ccccc1)NS2(=O)=O` (stereo not drawn) [BENDROFLUMETHIAZIDE]: the values for the Inhibition in assay [1], in assay [2] and in assay [3] were 6.67%, 3.76% and -1.07%, respectively.
The like results for `Cc1ccc(-c2cc(C(F)(F)F)nn2-c2ccc(S(N)(=O)=O)cc2)cc1` [CELECOXIB] were, in that order, 10.55%, 2.46% and 0.77%.
For the molecule `OC[C@H]1O[C@@H](Oc2cc(O)cc(/C=C/c3ccc(O)cc3)c2)[C@H](O)[C@@H](O)[C@@H]1O` [PICEID], the Inhibition in assay [1] was 6.92%; in assay [2], 3.19%; in assay [3] it was -0.2%.
Consider `COc1ccc(Cl)cc1C(=O)NCCc1ccc(S(=O)(=O)NC(=O)NC2CCCCC2)cc1` [GLYBURIDE], for which the Inhibition is 8.21% in assay [1], -0.39% in assay [2] and 1.86% in assay [3].
On to `COc1c2occc2cc2ccc(=O)oc12` [METHOXSALEN], for which the figures for the Inhibition in assay [1], in assay [2] and in assay [3] were 9.19%, 5.22% and -0.09%, respectively.
As to `Nc1nc(=O)c2nc(CNc3ccc(C(=O)N[C@@H](CCC(=O)O)C(=O)O)cc3)cnc2[nH]1` [FOLIC ACID], the results for the Inhibition in assay [1], in assay [2] and in assay [3] were 12.05%, 1.12% and -7.28%, respectively.
As to `CN(C)[C@@H]1C(=O)C(C(=O)NCN2CCCC2)=C(O)[C@@]2(O)C(O)=C3C(=O)c4c(O)cccc4[C@@](C)(O)C3CC12` (stereo partly drawn), the figures for the Inhibition in assay [1], in assay [2] and in assay [3] were 7.32%, 0.75% and -8.19%, respectively.
The like results for `O=C(O)COCCN1CCN(C(c2ccccc2)c2ccc(Cl)cc2)CC1` (stereo not drawn) [CETIRIZINE] were, in that order, -1.38%, 3.71% and -6.19%.
For the molecule `CC(=O)O[C@]1(C(C)=O)CC[C@H]2[C@@H]3C=C(C)C4=CC(=O)CC[C@]4(C)[C@H]3CC[C@@]21C` [MEGESTROL ACETATE], the values for the Inhibition in assay [1], in assay [2] and in assay [3] were 7.28%, 5.92% and -0.12%, respectively.
As for `COc1ccc(C(=O)NCc2ccc(OCCN(C)C)cc2)cc1OC.Cl`, the Inhibition in assay [1] is 9.02%; in assay [2], 4.71%; in assay [3], -2.57%.
Turning to `CCCc1cc(=O)[nH]c(=S)[nH]1` [PROPYLTHIOURACIL], the Inhibition was 16.2% in assay [1], 3.22% in assay [2] and -1.39% in assay [3].
In the case of `CC(C)c1ccc2c(c1)c(SC(C)(C)C)c(CC(C)(C)C(=O)O)n2Cc1ccc(Cl)cc1`, the Inhibition was 11.6% in assay [1], 1.56% in assay [2] and -9.17% in assay [3].
With `C[C@@H]1CN(CCCn2c3ccccc3c3ccccc32)C[C@H](C)N1.Cl.O`, the Inhibition in assay [1] was -0.67%; in assay [2], 0.45%; in assay [3] it was 2.04%.
For the molecule `CC(C)(C(=O)O)c1ccc(C(O)CCCN2CCC(C(O)(c3ccccc3)c3ccccc3)CC2)cc1.Cl` (stereo not drawn) [FEXOFENADINE HYDROCHLORIDE], the Inhibition was 13.11% in assay [1], 1.18% in assay [2] and -7.41% in assay [3].
